Screening results (PubChem)
Most compounds without a hit are left out; they make up all but 22% or so of the library.
CHX counter: counter-screen hit for Shiga toxin inhibitors, cycloheximide; cell reporter, cycloheximide protein synthesis inhibition counterscreen; max response, %; 300,000 tested, 12% active; AID 2314; in the data active = max response mostly above about 13%, no sharp cut-off; inactive = mostly below about 14%; note: read at 38.3 µM for the half of the compounds with a filed dose; 0% is about no effect
Pf growth 96h: P. falciparum growth inhibition at 96 hours; P. falciparum luciferase reporter growth, 96 h; Potency, µM (series often up to 28.7 µM), for inactives: at the top dose activity change, negative = inhibition, hits mostly inhibitors; 320,000 tested, 6.9% active; AID 504834; note: potency is the fitted concentration of half-maximal effect; % is set by controls: 0 for no effect and ±100 for the full control effect
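P. falciparum expressing integrated firefly luciferase grown in erythrocytes (2% hematocrit, 0.05% parasitemia final) with compounds for 96 hours at 37 C, 5% CO2. Growth inhibition read as loss of luminescence after adding luciferase detection reagent.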
Pf growth 48h: inhibits P. falciparum growth in the first generation, 48 h; P. falciparum luciferase growth in erythrocytes, 48 h; Potency, µM (series often up to 28.7 µM), inactives show at the highest dose activity change, negative = inhibition, hits mostly inhibitors; 310,000 tested, 5.9% active; AID 504832; note: potency is the fitted concentration of half-maximal effect; % is set by controls: 0 for no effect and ±100 for the full control effect
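Luciferase-expressing parasites in RBCs, 2% Hct / 0.1% parasitemia final; RPMI 1640 + 0.5% Albumax; 37 C, 5% CO2, one generation; luminescence read-out, lower signal = inhibition.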
LmPK inh: inhibitors of Leishmania mexicana pyruvate kinase | Potency, µM (titrated, usually from 57.5 µM), inactives show at the highest dose activity change, negative = inhibition, most hits filed as inhibitors | 290,000 tested, 0.37% active | AID 1721 | purified LmPK, Kinase-Glo ATP luminescence, 1 h | Q27686; note: potency is the fitted concentration of half-maximal effect; % is set by controls: 0 for no effect and ±100 for the full control effect
Target sequence (Q27686 whole entry, looked up): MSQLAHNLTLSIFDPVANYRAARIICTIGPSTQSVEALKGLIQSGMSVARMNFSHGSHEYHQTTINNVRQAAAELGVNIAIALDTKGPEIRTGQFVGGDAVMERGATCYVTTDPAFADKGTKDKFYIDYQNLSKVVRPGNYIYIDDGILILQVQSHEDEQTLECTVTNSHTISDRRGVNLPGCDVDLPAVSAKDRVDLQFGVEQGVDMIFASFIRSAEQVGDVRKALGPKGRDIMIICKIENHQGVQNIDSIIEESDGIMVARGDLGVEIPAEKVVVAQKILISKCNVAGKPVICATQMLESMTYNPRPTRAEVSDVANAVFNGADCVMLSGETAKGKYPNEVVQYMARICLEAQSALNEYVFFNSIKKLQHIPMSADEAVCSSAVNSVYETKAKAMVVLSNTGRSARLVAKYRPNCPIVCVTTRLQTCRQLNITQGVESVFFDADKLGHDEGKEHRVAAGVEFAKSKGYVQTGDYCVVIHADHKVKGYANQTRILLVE
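ATP generated from ADP (0.1 mM) and PEP (0.5 mM) by 0.1 nM LmPK over 1 h at room temperature (pH 7.2 imidazole buffer) was detected by coupled luciferase luminescence. Values were normalized to uninhibited and no-enzyme wells.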
Shiga toxin inh: inhibitors of Shiga toxin in Vero cells; Vero cells, Shiga toxin protein synthesis inhibition reporter; inhibition, % at 38.7 µM; 290,000 tested, 9.2% active; AID 2315; in the data active = inhibition mostly above about 28%, no sharp cut-off; inactive = mostly below about 43%; note: 0% is about no effect
Active calls of the source: *; ? = inconclusive; nt = no result shown; [ ] = dose if it differs, or a comment. Unless noted, calls come from the whole dose curve; as a rule, active = well fitted inhibition curve with a large enough effect; inconclusive = small, poorly fitted or top-dose-only effect, or another doubt; inactive = no such curve, though single readings can be large or run the other way.

SMILES | CHX counter | Pf growth 96h | Pf growth 48h | LmPK inh | Shiga toxin inh
O=[N+]([O-])c1cc(Cl)ccc1N1CCCC1 | -1.6 | -8.3% | 3.5% | 5.8% | 7.9
CCOc1ccc2nc(NC(=O)C3CCCO3)sc2c1 (stereo not given) | 0.9 | 24.4% | -16.4% | 2.1% | 23.6
CC(C)NC(=O)c1ccc2c(c1)N(CC(=O)N1CCCCC1)C(=O)C(C)(C)O2 | -5.4 | 23.3% | 3.5% | -5.6% | 2.9
CCOc1cc(/C=C2\C(=O)N(c3ccc(C(N)=O)cc3)N=C2C)ccc1OC(=O)c1cccs1 | 5.5 | 4.5% | 20.0% | 1.8% | 12.6
COc1ccc(C(=O)N/C(=C\c2ccccc2)C(=O)NCc2cccnc2)cc1 | -4.4 | -2.3% | 15.3% | 0.9% | 8.5
O=C(NCc1ccccc1F)C1CCCN(C(=O)Nc2ccccc2)C1 (stereo not given) | 5.5 | 14.1% | -7.4% | 5.2% | 7.4
O=C1c2ccccc2S(=O)(=O)N1Cc1ccccc1[N+](=O)[O-] | -0.7 | -1.4% | 21.8% | -5.1% | 3.2
O=C(Nc1ccc(F)cc1)Nc1nnc(-c2ccco2)s1 | 52.6* | 16.3% | 18.5% | -4.6% | 112.0*
CC(C)(C)c1ccccc1OCCCCCn1ccnc1 | 11.9 | 5.86µM* | 11.7µM* | -0.6% | 15.8
COc1ccc(OC)c(/C=C/c2ccc3cccc(O)c3n2)c1 | 58.5* | 38.8% | 4.15µM* | 2.6% | 89.2*
C=CCn1c2ccccc2c2nnc(SCCN3CCCCC3)nc21 | 5.2 | 10.4µM* | ? | 6.4% | nt
COc1ccc(N(CC(=O)Nc2ccccc2C(=O)O)S(=O)(=O)c2ccc(C)c([N+](=O)[O-])c2)cc1 | -2.3 | 8.1% | -15.3% | 2.1% | -6.8
Cc1ccc(N=Cc2ccc[nH]2)c(O)c1 | 43.9* | ? | -146.7% | -0.9% | 98.4*
Cc1ccc(-c2cc(C(=O)NCC3CCCO3)no2)cc1 (stereo not given) | 47.7* | 12.7% | 222.0% | 1.4% | 48.9*
O=C(NC(=S)N1CCOCC1)c1cn(-c2ccccc2)nc1-c1ccc(F)cc1 | nt | 11.7µM* | ? | nt | nt
FC(F)(F)c1ccccc1NC1=NCCCS1 | -1.8 | 0.0% | 10.2% | -1.1% | -23.1
O=C(CSc1ccc(Cl)cc1)Nc1cccc(-c2nnc(-c3ccco3)o2)c1 | 1.4 | -18.0% | 59.4% | 5.4% | 2.0
CC#CC(=O)Nc1cc2c(Nc3ccc(F)c(Cl)c3)ncnc2cn1 | -2.9 | nt | nt | nt | -9.5
N#CC1=C(N)C(C#N)(C#N)[C@H](c2cccnc2)[C@H]2CN(C(=O)OCc3ccccc3)CC=C12 | -3.9 | 13.1µM* | ? | 1.5% | -6.2
Cc1ccc(C(=O)NC(C)(COc2nonc2C)COc2nonc2C)cc1 | -1.9 | nt | 11.7µM* | -1.3% | -23.3
O=C(CSc1nc2ccccc2s1)CSc1nc2ccccc2s1 | -0.6 | nt | -7.5% | -2.2% | -19.0
NCC1CCC(C(=O)O)CC1 (stereo not given) | nt | -20.3%[12.8 µM] | -9.6%[12.8 µM] | nt | nt
Oc1ccc(N2CCN(C(c3ccccn3)c3nnnn3C3CCCC3)CC2)cc1 (stereo not given) | -1.6 | 7.8% | 10.4µM* | -17.7% | -2.6
COc1cc2c(c(OC)c1OC)-c1c(cc(OC)c(OC)c1OC)C[C@H](C)[C@H](C)C2 | -5.3 | ? | ? | 0.2% | 15.8
O=C(COC(=O)CN1C(=O)c2ccccc2C1=O)NC1CCCC1 | -7.7 | 10.9% | -1.6% | -6.5% | -6.8
SMILES | CHX counter | Pf growth 96h | Pf growth 48h | LmPK inh | Shiga toxin inh
CCN(CC)C(=O)CSc1nnc(COc2cccc(C)c2)n1C | -0.9 | 21.4% | -25.5% | 5.7% | 5.9
COc1ccc(CCNC(=O)CC2Nc3ccccc3NC2=O)cc1 (stereo not given) | 11.2 | ? | nt | -2.4% | 25.3
COc1ccc(CN2C(=O)C(CC(C)C)Nc3ncnc(N4CCN(c5ccccc5)CC4)c32)cc1 (stereo not given) | nt | 11.7µM* | 2.62µM* | nt | nt
CCOc1ccccc1Oc1cn[nH]c1-c1ccc(O)cc1O | -4.7 | 9.28µM* | 8.28µM* | 3.6% | -13.5
O=C(NCCCN1CCCC1=O)C(=O)NCC1OCCN1S(=O)(=O)c1ccc(Cl)cc1 (stereo not given) | 1.6 | 15.9% | 4.8% | -5.2% | -27.5
O=C(c1ccccc1)C(C(=O)N1CCCCC1)n1ccccc1=O (stereo not given) | -5.4 | 50.8% | 12.5% | 6.4% | -6.4
S=C(Nc1ccccc1)Nc1ccc2cn[nH]c2c1 | 46.1* | 102.3% | 101.5% | -2.0% | 55.1*
COC(=O)C1=C[C@@H](C(=O)OC)C2C3=C(C(=O)[C@@]2(C)NC(=O)c2ccccc2)[C@H](C)n2c(=O)n(C)c(=O)n2[C@@H]3C1 (stereo not given in full) | -3.5 | nt | nt | nt | 3.3
CCOC(=O)C1(Cc2ccc(OC)cc2)CCN(C(=O)c2cc3ccccc3[nH]2)CC1 | 53.9* | 32.7% | 13.2% | -7.9%[11.5 µM] | 118.3*
O=C(C(Cc1ccccc1)N1C(=O)c2ccccc2C1=O)N1CCc2ccccc21 (stereo not given) | -2.6 | ? | 14.7µM* | 1.3% | 10.5
FC(F)(F)c1ccc(Cl)c(-n2c(-c3cc(C4CC4)[nH]n3)n[nH]c2=S)c1 | -2.7 | ? | -10.2% | ? | 3.7
